# Screening results from PubChem BioAssay.
# USP10 inh: inhibitors of human USP10 deubiquitinase | Q14694 | purified USP10, Ub-rhodamine fluorescence, 60 min | inhibition, % at 20 µM | hit rate 1.1% among 47,000 | AID 1645856
# USP7 inh: blocks human USP7 ubiquitin-rhodamine cleavage; purified USP7, Ub-rhodamine cleavage fluorescence; inhibition, % at 20 µM; hit rate 0.3% among 47,000
# UCHL1 inh: inhibitors of human UCHL1 deubiquitinase. P09936. purified UCHL1, Ub-rhodamine cleavage fluorescence. inhibition, % at 20 µM. hit rate 0.2% among 47,000
# USP8 inh: human USP8 deubiquitinase inhibition; P40818; purified USP8, Ub-rhodamine cleavage fluorescence, 30 min; inhibition, % at 20 µM; hit rate 4.2% among 47,000; AID 1645853
# Numbers stand for hits; n = inactive; x = no result shown. This is a sample that favours compounds with a hit; in the whole collection about 4.6% have one here. No stated cut-off is given here; in the data, active means inhibition above about 30%; inactive means the rest.
SMILES,USP10 inh,USP7 inh,UCHL1 inh,USP8 inh
O=C(CSc1nc(-c2ccccc2)c2ccccc2n1)NCc1ccc2c(c1)OCO2,n,n,n,55
Cn1c(=O)c2c(nc(CN3CCN(c4ccccc4F)CC3)n2Cc2ccccc2Cl)n(C)c1=O,n,n,n,n
COCCN1CCS(=O)(=O)c2c(Cl)c(F)nc(Oc3ccc(OC)cc3)c21,n,n,n,n
Cc1ccc(-c2cc(C(F)F)n3ncc(C(=O)Nc4ccc(Cl)cc4)c3n2)cc1,n,n,n,n
CC1Oc2ccc(NC(=O)c3ccc(NS(=O)(=O)c4ccc5c(c4)OCCO5)cc3)cc2NC1=O (configuration not stated),n,n,n,n
COc1ccccc1NC(=O)Nc1ccc(NC(=O)c2ccccc2O)cc1,n,n,n,85
O=C1C(=O)N(c2nc3ccc(F)cc3s2)C(c2ccc(F)cc2)/C1=C(\O)c1ccc(F)cc1 (configuration not stated),61,n,n,n
NS(=O)(=O)c1ccc(CCNC(=O)Cc2cc(-c3ccc(F)cc3F)on2)cc1,n,n,n,40
O=S(=O)(c1ccc2c(c1)CCC2)N1CCN(c2nnnn2-c2ccccc2)CC1,n,n,n,n
C[C@]12CN(S(=O)(=O)c3ccccc3F)C[C@H]1NC(=O)c1ccccc1C2=O,n,n,n,n
Cc1nn(-c2ccc(Cl)cc2)c2[nH]c(=O)c(CNCc3cccs3)cc12,n,n,n,77
O=C(Cn1cnc(-c2ccccc2)cc1=O)Nc1ccc(Oc2ccccc2)cc1,n,n,n,46
Cc1cc(C(Nc2ccccn2)c2ccc(Cl)cc2)c(NC(=O)c2ccco2)s1 (configuration not stated),n,n,n,35
FC(F)(F)c1cccc(Nc2nc(-c3ccccn3)nc3ccccc23)c1,n,n,n,n
O=C(CCCc1nnc2c(=O)n(-c3cccc(F)c3)ccn12)NCCc1ccccc1,n,n,n,n
CCc1ccc(NC(=O)CSc2ccc(N3CCC(C(=O)NC4CC4)CC3)nn2)cc1,n,n,n,80.6
O=C(CSc1nc(-c2ccccc2)c2ccccc2n1)NCc1ccc(C(=O)O)cc1,n,n,n,n
Cc1sc(NC(=O)Cn2nnc3ccccc32)nc1-c1ccc2c(c1)CCN2C(=O)C1CCCCC1,n,n,n,n
Cc1cc(NC(=O)CSc2ncc(-c3cccc([N+](=O)[O-])c3)n2-c2cccc(Cl)c2)no1,64,n,n,55
COc1cccc(C(=O)N2CCN(c3ccc(CN4CCC(N(C)C)CC4)cn3)CC2)c1C,n,n,n,n
CC1=CC2=NC(=O)/C(=C\c3cn(CCOc4ccccc4)c4ccccc34)C(=N)N2O1,n,n,n,n
CNC(=O)C1(C)CN(Cc2ccnc(N3CCCC3)n2)CCO1 (configuration not stated),n,n,n,n
CC(C)(CNC(=O)c1ccccc1)SCc1ccc(Cl)cc1,n,n,n,n
Cc1cc(C)nc(-n2ncc(C#N)c2NC(=O)c2ccc(Br)cc2)n1,n,n,n,44.5
COc1ccccc1NC(=O)c1cc(Br)cc(Cc2ccccc2)c1O,n,n,n,48.6
SMILES,USP10 inh,USP7 inh,UCHL1 inh,USP8 inh
COc1ccc(Nc2nnc(Cc3ccccc3)c(=O)[nH]2)cc1,n,n,n,n
CC(=O)Nc1ccc(NC(=O)Nc2ccc(F)cc2)cc1,n,n,n,n
O=C(Nc1ccc2c(c1)OCCO2)N1CCCC(CN2CCc3ccccc3C2)C1 (configuration not stated),n,n,n,n
N#Cc1c(-c2ccc(Cl)cc2)cc(-c2cccc(Br)c2)[nH]c1=O,n,n,n,52
COc1ccccc1NC(=O)C1c2ccccc2C(=O)N(C2CCCC2)C12CCCCC2 (configuration not stated),n,n,n,n
CCn1c(=O)c2nscc2n(CC(=O)Nc2cccc(C)c2)c1=O,n,n,n,n
CC(=O)Nc1cc(-c2cccc(CO)c2)cn2c(-c3ccc(S(C)(=O)=O)cc3)cnc12,n,n,n,n
Cc1ccc(-c2cn(CC(=O)NCc3cccc(F)c3)c(=O)o2)cc1,n,n,n,n
CCCCC(=O)Nc1nnc(C2CC(=O)N(c3ccc(C)cc3)C2)s1 (configuration not stated),n,n,n,52
Cc1c(C)n(-c2ccccc2)c2ncn(CC(=O)NCc3cccc(F)c3)c(=O)c12,n,n,n,45
CCCc1nc2sc3c(NCCN4CCOCC4)ncnc3c2c2c1CCC2,n,n,n,n
O=C(Cc1coc2cc3c(cc12)CCC3)NC(Cc1ccccc1)c1nc2ccccc2[nH]1 (configuration not stated),n,n,n,66
COc1cccc2cc(C(=O)Nc3cccc(Br)c3)c(=N)oc12,n,n,n,n
CCOc1cc2c(cc1OCC)C(c1ccc(OC)cc1)N(c1ccc(OC)c(Cl)c1)C(=O)C2 (configuration not stated),n,n,n,35.6
O[C@H]1[C@H](NCc2cccc(C(F)(F)F)c2)[C@@H](c2cncnc2)C[C@H]1O,n,n,n,61
CCOC(=O)c1c(-c2ccccc2Cl)csc1NC(=O)CNc1cccc(O)c1,n,n,n,n
COc1ccc(-c2c(C)c(C(=O)c3ccco3)n3ccc4cc(OC)c(OC)cc4c23)cc1OC,n,n,n,68
Cc1sc(NC(=O)CN(C)C2CCCCC2)nc1-c1ccc2c(c1)CCN2C(=O)c1ccccc1F,n,n,n,38
COc1ccc(C(NC(=O)c2nc3n(n2)-c2ccccc2S(=O)(=O)N3)C(C)C)cc1 (configuration not stated),30,n,n,n
N#Cc1ccc(-c2ccc(OCC(=O)Nc3ccc4c(c3)CCC4)cc2)cc1,n,n,n,36
CC(C)(C)c1ccc(C(=O)Nc2ccc(O)c(-c3nc4cnccc4o3)c2)cc1,n,n,n,61
O=C(NCc1cccs1)C(NS(=O)(=O)c1cccc2nsnc12)c1ccccc1 (configuration not stated),n,n,n,n
Cc1[nH]n2c(=O)cc(Cc3ccccc3)nc2c1-c1ccccc1,n,n,n,n
O=C(/C=C/c1ccc(Br)cc1)N1CCc2ccccc2C1,n,n,n,n
Cn1nc(-c2ccccc2F)c2cc(C(=O)NCCc3ccc(S(N)(=O)=O)cc3)sc21,n,n,n,33
SMILES,USP10 inh,USP7 inh,UCHL1 inh,USP8 inh
CCCN1CCN(c2ccc(C(=O)O)cc2NS(=O)(=O)c2ccccc2)CC1,n,n,n,74
O=C(c1ccccc1)N1CCC2(C1)c1ccccc1S(=O)(=O)N2CC1CC1 (configuration not stated),n,n,n,n
CCOC(=O)c1cnc(Nc2ccccc2OCC)c2ccccc12,n,n,n,60
O=C(Nc1nc2c(s1)CN(C(=O)/C=C/c1ccco1)CC2)C1CCCO1 (configuration not stated),n,n,n,41.3
NC(=O)C[n+]1ccn2c(Nc3ccccc3)c(-c3ccccc3O)nc2c1,n,n,n,73
COc1ccc(C(=O)NCCc2cc3c(C)ccc(C)c3[nH]c2=O)c(OC)c1,n,n,n,n
COc1cccc(O[C@@H]2C[C@@H](N)[C@H](N3CCCCC3)[C@H]2O)c1,n,n,n,n
O=c1c2ccccc2oc2nc(-c3cccs3)n(-c3ccccc3)c(=O)c12,n,80,49,98
CCn1cc(CNC(=O)c2ccc(C)s2)cn1,n,n,n,n
CCc1noc(-c2ccnc(-n3cnc(C(=O)NC4CCCCC4)c3)c2)n1,n,n,n,n
